# Screening results as filed in PubChem.
# pAkt inh: blocks phosphorylation of Akt; Neuro2A IGF-stimulated pAkt S473 HTRF, 20 min; hits give low values; activity change, % for hits at 50 µM; 0.32% of 360,000 active; AID 651550; in the data active means activity change below about -80%; inconclusive means mostly about -51% to -80%; further: on the % scale 0 is the no-effect control and ±100 the full control effect
#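 Neuro2A cells (4,500/well, DMEM with 0.5% FBS) were treated with compound at a single 50 µM final concentration, stimulated with 6 nM IGF for 20 min at 37 °C, and lysed. Phospho-Akt Ser473 was read by HTRF as 665/615 ratio ×10^4.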
# Glioma ERSR ind: ER stress response induction in glioma. U87-MG GRP78 promoter luciferase reporter, 16 h. Potency, µM, inactives show at the highest dose activation, hits mostly activators. 0.02% of 420,000 active; further: potency means the concentration at half of the fitted maximal effect; series mostly up to about 76 µM; % of control where 0% means no effect; nearly all actives have a fitted effect of over 35% in size
#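 Stably transfected U87-MG glioma cells carrying a GRP78-based luciferase sensor; 16 h compound incubation. Luminescence end-point read 10 min after Bright-Glo addition at room temperature.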
# LDHA block: blocks human lactate dehydrogenase A | P00338 | purified LDHA, NADH/diaphorase-resazurin fluorescence; hits give low values | 0.15% of 480,000 active | activity change, % (values are at about 110 or 230 µM); in the data active means activity change below about -30%; inconclusive means mostly about -25% to -30%;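 further: plate controls were DMSO wells for no effect and wells without enzyme for full effect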
#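 Human LDH5 at 2 nM final in Tris HCl pH 7.4 with 0.06 mM NADH and 0.2 mM pyruvate, reacted 5 minutes at room temperature. Remaining NADH coupled via diaphorase/resazurin; resorufin fluorescence read at 0 and 20 minutes, normalized to enzyme-free and DMSO wells.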
# TCR activator: T cell receptor activation. primary human leukocytes, anti-CD3, IL-2 HTRF, 48 h. Potency, µM (titrated, usually from 9.22 µM), without a hit: at the highest dose activation of IL-2 secretion, usual class: activators. 330,000 tested, under 10 active; further: % of control where 0% means no effect
#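 1) Mix primary human leukocytes, a-CD3 beads and compound. 2) Incubate 48 hr. 3) Add HTRF IL-2 reagents (a-IL-2-K, a-IL-2-d2).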
# TSHR antag: blocks TSH signaling through the human TSH receptor | P16473 | TSHR-expressing cells, TSH-stimulated cAMP HTRF, 2 h; hits give low values | activity change, negative = inhibition, % at 11.5 µM | 0.2% of 330,000 active | AID 504810;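 active means activity change below a set negative limit, meaning inhibition stronger than a set level, cut at about -70% in these data; inconclusive means activity change between two set negative limits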; further: on the % scale 0 is the no-effect control and ±100 the full control effect
# Target sequence (P16473 whole entry, looked up): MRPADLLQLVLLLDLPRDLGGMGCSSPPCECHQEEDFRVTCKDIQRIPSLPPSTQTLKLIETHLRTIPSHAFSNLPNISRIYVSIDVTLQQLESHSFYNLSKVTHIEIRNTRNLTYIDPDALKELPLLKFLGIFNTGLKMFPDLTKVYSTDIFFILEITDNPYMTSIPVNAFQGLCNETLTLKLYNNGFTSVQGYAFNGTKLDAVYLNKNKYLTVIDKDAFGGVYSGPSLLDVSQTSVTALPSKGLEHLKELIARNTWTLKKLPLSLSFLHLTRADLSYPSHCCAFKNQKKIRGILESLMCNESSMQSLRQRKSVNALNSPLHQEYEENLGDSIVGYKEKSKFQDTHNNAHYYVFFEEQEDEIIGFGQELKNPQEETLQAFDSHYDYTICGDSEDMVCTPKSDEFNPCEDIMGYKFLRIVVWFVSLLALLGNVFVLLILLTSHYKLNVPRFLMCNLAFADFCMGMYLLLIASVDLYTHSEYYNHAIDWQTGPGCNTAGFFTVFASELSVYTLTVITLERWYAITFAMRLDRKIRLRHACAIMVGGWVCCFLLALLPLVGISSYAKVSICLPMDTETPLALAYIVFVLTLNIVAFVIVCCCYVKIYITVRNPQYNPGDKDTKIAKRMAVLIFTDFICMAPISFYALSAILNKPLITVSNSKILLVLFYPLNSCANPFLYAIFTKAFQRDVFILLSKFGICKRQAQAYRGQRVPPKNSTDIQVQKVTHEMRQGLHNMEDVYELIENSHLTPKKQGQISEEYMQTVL
#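 Freshly harvested TSHR cells receive pin-tooled compound, then EC80 TSH at 4nM final. After 2 hours at 37 deg C, antibody in lysis buffer and cAMP-d2 are added; 30 minutes at ambient temperature precede the HTRF read.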
# RGS4 inh: blocks human RGS4-accelerated GTP hydrolysis | P49798 | Transcreener GDP fluorescence polarization, RGS4-accelerated GTP hydrolysis | Potency, µM (titrated, usually from 114 µM), for inactives: at the top dose activity change, negative = inhibition, most hits filed as inhibitors | 0.039% of 390,000 active | AID 504845; further: potency means the concentration at half of the fitted maximal effect; on the % scale 0 is the no-effect control and ±100 the full control effect; nearly all actives have a fitted effect of over 75% in size
#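 MLSMR compounds (23 nl, pin-transferred) preincubated 10 min at room temperature with a 500nM (2x) first reagent, then RGS4 at 900nM (2x) plus Transcreener GDP mix added; fluorescence polarization (620/688 nm) read before and after 90 min at 30 °C.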
# An asterisk follows results filed as active; i = inactive; ? = inconclusive; · = no result shown; ! = not confirmed by another sample; [ ] = another dose, or the depositor's remark. Only some compounds are listed: those with a hit (about 0.55% of all), similar ones and a draw of the others. Unless noted, the call rests on the fitted dose curve; in most records, active means well fitted curve in the direction sought with a large enough effect; inconclusive means small, poorly fitted or top-dose-only effect, or another doubt; inactive means no such curve, though single readings can be large; an effect the other way counts as inactive or inconclusive.
SMILES,pAkt inh,Glioma ERSR ind,LDHA block,TCR activator,TSHR antag,RGS4 inh
O=C1CC(=O)N(Cc2ccco2)C(=S)N1,i,-5%,-36*,8%,25,?
Oc1cccc2c(N=Cc3ccc(F)c(F)c3)cccc12,·,·,46,·,·,·
O=C(NCc1ccc2c(c1)OCO2)c1ccc(-c2csc(C3CC3)n2)cc1,·,·,7,·,·,·
Cc1ncc(-c2ccc(S(=O)(=O)Nc3ccc(C)c(F)c3)cc2)o1,·,·,-31*,·,·,·
CS(=O)(=O)NCCSCc1ccc(Cl)cc1,-108%*,-2%,-5,1%,1,-1%
CCN1CCN(CCCOc2ccccc2-c2ccccc2)CC1,i,-3%,-19,2%,23,-24%[56.9 µM]
Cc1ccc(Cc2cc(C)ncc2C)c(C)c1,·,·,10,·,·,·
COC(=O)C(Cc1ccccc1)NC(=O)C12CC3CC(CC(C3)C1)C2 (stereo not given),i,0%,0,2%[46.1 µM],-3,-4%
O=C(/C=C/c1cccc2c1OCCCO2)c1cccnc1,·,·,6,·,·,·
NC(=O)c1cnn2c1NC(c1ccc(F)cc1)CC2C(F)(F)F (stereo not given),-111%*,-4%,-17,-5%,-8,3%
c1ccc(-c2cnnc(SCc3cn4cccnc4n3)n2)cc1,-112%*,-3%,-1,-10%,6,-9%
CCOC(=O)N1CCC(n2c(SCC(=O)Nc3nccs3)nc3ccsc3c2=O)CC1,-81%*,-3%,-9,·,-10,11%
Cc1coc(C)c1C(=O)CC1(O)C(=O)N(Cc2ccccc2)c2ccccc21 (stereo not given),-95%*,-1%,2,-5%,·,-20%
Cc1ccc(C(CNC(=O)c2ccc(NC(=O)OC(C)(C)C)cc2)N2CCOCC2)o1 (stereo not given),·,·,-34*,·,·,·
O=C1C(SCCO)=C(SCCO)C(=O)c2ccccc21,i,-13%,21,2%,-86*!,3.4µM*
Cc1cc(C)c(S(=O)(=O)c2ccccc2)c(OC(=O)c2c(Cl)cc(Cl)cc2Cl)n1,i,-8%,-3,-8%,-7,-3%
CN(NC(=O)c1ccco1)c1nc2ccccc2nc1C(F)(F)F,i,-1%,-3,6%,-76*,-5%
CCCOc1cccc(C(=O)Nc2cc(NC(=O)c3ccco3)ccc2OC)c1,-107%*,-3%,4,1%,-17,27%
Cc1cccc(NCc2ccccc2O)c1,-101%*,?,0,-1%,3,9%
Cc1cc2nc(-c3ccc(SCC(=O)N4CCN(C(=O)c5ccco5)CC4)nc3)[nH]c2cc1C,-94%*,2%,0,·,-18,?
COc1ccc(OCC(O)Cn2c(=N)n(CCN3CCCCC3)c3ccccc32)cc1 (stereo not given),i,-8%,-6,4%,-9,-73%[11.4 µM]
Cc1ccc(OCCN(C)Cc2cc(=O)oc3c(C)c(O)ccc23)cc1,·,·,6,·,·,·
CCC(=O)Nc1cccc(C(=O)Nc2nnc(C3CC(=O)N(c4ccc(C)c(C)c4)C3)s2)c1 (stereo not given),·,·,0,·,·,·
CCOc1ccc(Nc2nc(-c3sc(NC(C)=O)nc3C)cs2)cc1,·,·,15,·,·,·
COc1ccc(CNC(C)C)c2ccccc12,·,·,-2,·,·,·
SMILES,pAkt inh,Glioma ERSR ind,LDHA block,TCR activator,TSHR antag,RGS4 inh
CCCCCC(=O)N1C[C@@H](n2cc(C3CC3)nn2)[C@H](O)C[C@@H]1c1ccc(C)cc1,i,-5%,-32*,·,·,·
CC1=C/C(=N\OS(=O)(=O)c2ccccc2)C(C(C)C)=CC1=O,i,-13%,38,2%[46.1 µM],-84*,?
COc1cccc(-c2nc(-c3ccccc3)c(-c3ccccc3)[nH]2)c1OCC(=O)O,i,-2%,-10,7%,-10,-6%
FC(F)(F)c1cc(Cl)c2n[nH]c(=S)n2c1,·,·,-20,·,·,·
Cc1nc2cccc(C(=O)Oc3ccc(Cl)cc3)c2o1,·,·,4,·,·,·
CN(CC(=O)Nc1ccc(Cl)cc1)CC(=O)N1CCC(Cc2ccccc2)CC1,·,·,4,·,·,·
COc1ccc(S(=O)(=O)N2CCN(C3CCCC(C)C3)CC2)cc1 (stereo not given),i,-5%,-11,2%,-9,2%
O=C(CCS(=O)(=O)c1ccc(Br)cc1)N1CCN(Cc2ccccc2)CC1,-109%*,-3%,-3,-7%,-8,-20%
COc1cccc(NC(=O)Nc2nc(-c3ccc(OC)c(OC)c3)cs2)c1,i,-18%,-4,1%,-94*,24%
O=C(CCCOc1ccc(Cl)cc1)Nc1nncs1,-112%*,-1%,-5,-1%,-5,35%
O=S(=O)(c1ccc(Oc2ccc(Br)cc2)cc1)N1CCOCC1,-113%*,4%,-3,-3%,-47,24%
CC(=O)N(C1=C(Cl)C(=O)c2ccccc2C1=O)C1CCCCC1,i,-13%,41,3%,-82*,-141%
O=C(C1CCCN(Cc2cccnc2)C1)N1CCCCC1 (stereo not given),i,-4%,-36*,3%,-2,-16%
CC(C)N1CCc2c(sc(N)c2-c2nc3ccccc3s2)C1,·,·,5,·,·,·
N#C/C(=C\c1ccc(O)c([N+](=O)[O-])c1)c1nc2ccccc2s1,i,2%,6,4%,?,?
CCN1CCN(CCOc2ccc(Cl)cc2)CC1,i,-5%,-34*,1%,26,17%
O=C1NC(=O)C(c2ccccc2[N+](=O)[O-])=C1Nc1ccc(O)c(Cl)c1,i,-3%,-1,10%,-4,12µM*!
Cc1ccc(C)c(Oc2nnnn2-c2ccccc2)c1,-115%*,3%,-4,2%,-15,13%
CCOc1ccc2c(c1)cc(C(=O)Nc1ccccc1OCC)n2C,·,·,-33*,·,·,·
CC(=O)Nc1ccc2[nH]cc(C(C(=O)O)N3CCN(c4cc(C)c5ccccc5n4)CC3)c2c1 (stereo not given),·,·,1,·,·,·
CCOC(=O)c1ccc(NC(=S)N2CCSC2c2c(F)cc(F)cc2F)cc1 (stereo not given),i,2%,-7,-9%[46.1 µM],46,-11%
CCOc1ccccc1OCCOCCN1CCN(Cc2ccccc2)CC1,i,-2%,-31*,-4%,-4,-18%
Clc1cccc(OCCN2CCOCC2)c1,i,-3%,-34*,1%,9,31%
CCOC(=O)C1CCN(S(=O)(=O)c2ccc(Cl)cc2OC)CC1,i,-4%,-5,·,-8,-6%
CCN(CC)C(=O)COc1ccc2c(C)cc(=O)oc2c1,·,·,-2,·,·,·
